Source: PubChem BioAssay
BAZ2B block = qHTS Assay for Inhibitors of BAZ2B; Bromodomain adjacent to zinc finger domain protein 2B (Homo sapiens), Q9UIF8; AlphaScreen BAZ2B-H3K14Ac peptide displacement; Potency, µM (doses to about 114 µM), without a hit: at the top dose activity change, negative = inhibition, usual class: inhibitors; hit rate 4.4% among 360,000; AID 504333, 2011; also: % is scaled to controls: 0 for no effect and ±100 for the full control effect; nearly all actives have a fitted effect of over 60% in size
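AlphaScreen displacement of biotin-H3(5-23)K14Ac peptide (50 nM final) from BAZ2B (50 nM final) in PBS pH 7.4, 0.01% Tween-20; complex preformed 30 min RT, then compounds (top 110 uM) 30 min RT, beads 20 min dark.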
VDR inh = Inhibitors of the vitamin D receptor (VDR): qHTS. Vitamin D3 receptor (Homo sapiens), P11473. VDR-SRC2-3 peptide fluorescence polarization, 2 h. Potency, µM, inactives show max response, negative = inhibition, actives largely listed as inhibitors. hit rate 0.93% among 400,000. AID 504847, 2011; also: % is scaled to controls: 0 for no effect and ±100 for the full control effect
Target sequence (P11473 whole entry, looked up): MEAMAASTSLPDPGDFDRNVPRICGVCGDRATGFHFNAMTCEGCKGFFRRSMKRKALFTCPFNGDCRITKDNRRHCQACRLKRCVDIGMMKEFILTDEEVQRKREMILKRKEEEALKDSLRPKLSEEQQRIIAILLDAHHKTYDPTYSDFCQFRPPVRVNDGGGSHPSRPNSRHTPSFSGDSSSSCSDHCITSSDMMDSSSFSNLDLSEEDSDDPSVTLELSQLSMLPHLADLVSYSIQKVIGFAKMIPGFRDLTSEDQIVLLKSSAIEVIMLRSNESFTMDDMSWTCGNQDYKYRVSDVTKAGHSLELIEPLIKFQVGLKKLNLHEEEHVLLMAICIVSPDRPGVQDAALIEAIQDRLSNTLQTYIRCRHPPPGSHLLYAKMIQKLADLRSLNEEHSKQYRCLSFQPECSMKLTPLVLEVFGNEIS
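Compounds are added to VDR with labelled SRC2-3 coactivator peptide and held 2 h at room temperature. Inhibition of the VDR–peptide interaction is then read as a change in fluorescence polarization.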
HP1b binding inh = HTS for Inhibitors of HP1-beta Chromodomain Interactions with Methylated Histone Tails. Potency, µM (titrated, usually from 114 µM), for inactives: at the top dose activity change, negative = inhibition, hits mostly inhibitors. hit rate 0.56% among 390,000. AlphaScreen HP1-beta / biotin-H3K9me3 peptide binding. Chromobox protein homolog 1 (Homo sapiens), P83916; also: nearly all actives have a fitted effect of over 70% in size
Target sequence (P83916 whole entry, looked up): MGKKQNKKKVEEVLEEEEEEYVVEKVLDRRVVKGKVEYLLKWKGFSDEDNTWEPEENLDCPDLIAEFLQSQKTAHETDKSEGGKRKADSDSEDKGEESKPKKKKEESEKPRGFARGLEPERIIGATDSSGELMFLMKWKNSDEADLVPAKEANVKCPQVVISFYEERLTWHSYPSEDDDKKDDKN
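Compound inhibition of the preformed complex between 50 nM HP1-beta and 50 nM biotinylated H3K9me3 peptide was read by AlphaScreen. Buffer was PBS pH 7.4 with 0.01% Tween-20. Incubations ran 30 min at room temperature, with 10 ug/mL donor/acceptor beads.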
L3MBTL1 inh = qHTS Assay for the Inhibitors of L3MBTL1; AlphaScreen L3MBTL1–H3K9me1 peptide binding; Potency, µM (doses to about 57.1 µM), without a hit: top-dose activity, negative = inhibition, usual class: inhibitors; hit rate 0.66% among 230,000; AID 485360, 2010; also: % is scaled to controls: 0 for no effect and ±100 for the full control effect; nearly all actives have a fitted effect of over 60% in size
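Displacement of a biotinylated histone H3(1-15) peptide monomethylated at Lys9 (75 nM) from L3MBTL1 (50 nM) was measured by AlphaScreen after a 30 min room-temperature compound incubation; cefsulodin titration served as intraplate control.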
PLK1 PBD block = qHTS for Inhibitors of PLK1-PDB (polo-like kinase 1 - polo-box domain): Primary Screen; Plk1 PBD binding of FITC phosphopeptide, fluorescence polarization; Potency, µM, for inactives: max response, negative = inhibition, actives largely listed as inhibitors; hit rate 2.8% among 360,000; also: series mostly up to about 57 µM; % is scaled to controls: 0 for no effect and ±100 for the full control effect; nearly all actives have a fitted effect of over 65% in size
JMJD2A Tudor = qHTS Assay for Inhibitors of JMJD2A-Tudor Domain. AlphaScreen JMJD2A-Tudor / H3K4me3 peptide binding. Lysine-specific demethylase 4A (Homo sapiens), O75164. Potency, µM (series often up to 114 µM), without a hit: at the highest dose activity change, negative = inhibition, hits mostly inhibitors. hit rate 4.4% among 390,000; also: % is scaled to controls: 0 for no effect and ±100 for the full control effect; nearly all actives have a fitted effect of over 50% in size
The depositor's hits bear a star; ? = inconclusive; · = no result given; [ ] = remark or other dose. Shown are actives, neighbours in structure and some others; about 6.9% of the full set was active somewhere. Calls follow the shape of the dose curve; as a rule, active = well fitted curve in the direction sought with a large enough effect; inconclusive = small, poorly fitted or top-dose-only effect, or another doubt; inactive = no such curve, though single readings can be large; an effect the other way counts as inactive or inconclusive. Potency is read from the fitted curve at half-maximal effect.

SMILES | BAZ2B block | VDR inh | HP1b binding inh | L3MBTL1 inh | PLK1 PBD block | JMJD2A Tudor
CCN(CC)S(=O)(=O)c1cccc(C(=O)NC(C(=O)Nc2nnc(C3CC3)s2)C(C)C)c1 (stereo not drawn) | -31.4% | 11.9% | ? | -8.4% | 26.7µM* | -35.1%[57.1 µM]
COc1ccc(C(=O)OCC2CC(c3ccccc3)=NO2)cc1OC (stereo not drawn) | -10.5% | ? | 10.8% | 1.4%[11.4 µM] | 10.6µM* | ?
CCOc1cccc(NC(=O)/C(C#N)=C\c2cccnc2)c1 | ? | ? | 26.3% | -3.7% | 18.9µM* | -6.2%
O=c1cc(-c2ccc(F)cc2F)[nH]c2ccc(F)cc12 | · | 0.2% | · | · | · | ·
CCOC1=C2CN(S(=O)(=O)c3ccc(C)cc3)C(c3ccc(CC)cc3)CC2N(S(=O)(=O)c2ccc(C)cc2)C(c2ccc(CC)cc2)C1 (stereo not drawn) | · | · | · | · | -3.9% | ·
O=C(CSc1nnc(SCC(=O)c2ccco2)s1)c1ccco1 | ? | -13.1% | ? | ? | 16.8µM* | 20µM*
Cc1cccc(N2CCN(C(=O)Cn3ncc4c3-c3cc(C)ccc3OC4)CC2C)c1 (stereo not drawn) | 31.6µM* | -19.0% | -9.0% | · | · | ?
COc1ccc(NC(=O)NCc2ccccc2F)cc1OC | -17.1% | -8.2% | 39.0% | -0.7% | -2.4% | -12.7%
CC(/C=C1\SC(=S)N(C(C(=O)O)C(C)C)C1=O)=C\c1ccccc1 (stereo not drawn) | 25.1µM* | ? | 7.6% | 12.1% | 23.8µM* | ?
C/C(=C/c1ccccc1)C(=O)N1CCN(c2ccc(F)cc2)CC1 | ? | -23.4% | 12.7% | -2.3% | -11.7% | -22.1%
Cc1cc(C)c(C)c(OCCCN(C)C)c1 | -37.7% | -15.3% | ? | -9.4% | -11.8% | 20µM*
CCOC(=O)C1CCCN(C(=O)CSc2ccc(NC(C)=O)cc2)C1 (stereo not drawn) | -19.8% | -24.9% | 52.4% | 7.7% | 21.2µM* | 0.3%
CCOc1ccc(S(=O)(=O)Nc2nc3ccccc3nc2Nc2ccc(N3CCOCC3)cc2)cc1 | 28.2µM* | -19.3% | ? | -20.8% | -17.1% | 50.1µM*
N#C/C(=C\c1ccc(N2CCCCC2)o1)C(=O)Nc1cccc(Br)c1 | -10.1% | ? | -3.5% | -15.2% | 22.4% | -0.7%
CC1=C(C(=O)Nc2ccc(Cl)cc2)C(c2cccs2)n2nc(SCc3cccc(C)c3)nc2N1 (stereo not drawn) | 2.9% | -4.8% | 37.3% | · | · | -3.8%
COc1cc(C(=O)NC(=S)Nc2ccc(N3CCCC3)cc2)cc(OC)c1OC | ? | -19.7% | 10.2% | -10.2% | -3.6% | -31.5%
Cc1cc(NC(=O)CN2CCN(c3ccccc3O)CC2)no1 | -1.4% | -10.2% | 8.4% | -8.0% | -8.0% | 79.4µM*
CC(=O)CSc1nc2ccccc2s1 | -3.1% | 9.9% | ? | 5.3% | 26.7µM* | ?
Cc1ccc(S(=O)(=O)N2CCC(N3CCN(Cc4ccccc4)C(=O)C3=O)CC2)cc1C | -2.2% | 0.9% | 17.2% | · | · | -21.8%
COc1ccc(-c2nc(CN3CCCC(C(=O)NC4CCCC4)C3)c(C)o2)cc1 (stereo not drawn) | -2.9% | 2.0% | 16.3% | · | -1.1% | 9.5%
O=C(NCc1ccccn1)c1ccc(Cl)c(S(=O)(=O)NCc2ccccc2)c1 | -3.1% | -15.7% | 42.1% | -4.2% | 0.4% | -5.1%
CCOc1cc(NC(=S)NCc2ccccc2)c(OCC)cc1NC(=O)C(C)C | 17.7% | 6.9% | 16.9% | 55.7% | -6.2% | -22.9%
COc1ccccc1NS(=O)(=O)c1ccc(C(=O)OCC(=O)NCc2ccco2)cc1 | 50.1µM* | 10.3% | 22.5% | ? | -9.4% | -12.0%
CCOc1ccc2c(c1)c1nnc(SCC3CCCO3)nc1n2C (stereo not drawn) | · | -27.1% | -10.6% | 3.8% | 26.7µM* | ?
O=C(CCCn1c(=S)[nH]c2ccsc2c1=O)NCc1ccco1 | ? | -1.1% | 4.4% | 2.3% | -15.2% | 56.2µM*
SMILES | BAZ2B block | VDR inh | HP1b binding inh | L3MBTL1 inh | PLK1 PBD block | JMJD2A Tudor
O=C(NNc1ccc(C2CCCCC2)cc1)C(O)(c1ccccc1)c1cccs1 (stereo not drawn) | 50.1µM* | 15.0% | 14.3% | -0.5% | -0.1% | -30.1%
CCS(=O)(=O)c1nc(NC(C)=O)n[nH]1 | 50.1µM* | -21.2% | 0.1% | 22.2% | -13.7% | 6.2%[11.4 µM]
Cc1ccnc(NC(=O)c2sc3ccccc3c2Cl)c1 | 7.5% | -13.7% | 35.4% | 11.6% | -10.2% | -19.6%
CCOc1ccc(C2C(=O)N(C3CCCCC3)CC(=O)N2Cc2ccccc2OC)cc1OC (stereo not drawn) | -5.0% | 13.7% | 6.2% | · | · | -19.0%
OC(COc1cccc2ccccc12)CN1CCOCC1 (stereo not drawn) | · | -23.1% | 21.3% | · | -10.3% | -7.5%
O=C(NC1CC1)c1cc(=S)[nH]c2ccccc12 | · | -14.9% | -0.3% | 45.9% | -26.9% | 17.8µM*
O=C(NCCSCc1ccc(Cl)cc1)C1CCN(S(=O)(=O)Cc2ccccc2)CC1 | -1.7% | 2.2% | 15.0% | · | · | -8.3%
COc1ccc(C(=O)/C=C/c2ccc(O)cc2)c(O)c1CC=C(C)C | ? | -17.5% | ? | -14.5% | -11.5% | 44.7µM*
Cc1ccccc1-n1c(-c2ccc(=O)[nH]n2)n[nH]c1=S | ? | -2.4% | -2.0% | 3.1% | -8.3% | ?
COCCCNCCCCOc1ccccc1-c1ccccc1 | 70.8µM* | 13.5% | ? | -2.1% | -1.2% | 79.4µM*
COc1cc([N+](=O)[O-])cc(/C=N/NC(=O)Cn2cncn2)c1O | 31.6µM* | -12.5% | 22.0% | ? | -9.7% | 25.1µM*
COCCNCCOc1ccccc1-c1ccccc1 | ? | 28.3% | ? | · | -6.2% | 14.1µM*
FC(F)(F)c1nc2nccnc2[nH]1 | · | · | · | · | 4.7% | ·
Cn1nnnc1Sc1ncnc2scc(-c3ccccc3S(C)(=O)=O)c12 | · | · | · | · | · | -15.8%
COc1ccc(-c2nc3ccccn3c2NCc2ccc3c(c2)OCO3)cc1 | 50.1µM* | 2.0% | -6.6% | -5.9% | 3.7% | ?
Cc1cccc(NC(=O)N2CC=C(c3c[nH]c4ccccc34)CC2)c1C | ? | 5.6% | -17.9% | · | · | ?
